SMN2 splice enh = qHTS Assay for Enhancers of SMN2 Splice Variant Expression; HEK293 SMN2-luciferase splicing reporter, luminescence, 30-36 h; Potency, µM (series often up to 46.1 µM), inactives show at the highest dose activity change, positive = activation, usual class: activators; 2.8% of 210,000 active; AID 1458, 2008; further: % of control where 0% means no effect; nearly all actives have a fitted effect of over 55% in size
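qHTS luciferase splicing reporter: luminescence rises when SMN2 exon 7 is included in transfected HEK293 cells. Compound exposure lasted 30-36 h at 37C, with 4.5 mM final sodium butyrate as control, followed by a ONE-Glo read.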
ELG1 genotoxic = qHTS screen for small molecules that induce genotoxicity in human embryonic kidney (HEK293T) cells expressing luciferase-tagged ELG1; 1.3% of 330,000 active; AID 504466, 2011; HEK293T ELG1-luciferase reporter, luminescence, 16 h; Potency, µM (titrated, usually from 46 µM), for the others: top-dose activity change, positive = activation, most hits filed as activators; further: % of control where 0% means no effect; nearly all actives have a fitted effect of over 60% in size
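Genotoxic stress is detected as increased luminescence from luciferase-tagged ELG1 in HEK293T cells, measured with ONE-Glo after a 16 hr treatment at 37 °C.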
FLuc modulator = qHTS profiling assay for firefly luciferase inhibitor/activator using purifed enzyme and Km concentrations of substrates (counterscreen for miR-21 project) | purified FLuc, Km substrates, luminescence inhibition | Potency, µM (highest dose often 57.5 µM), inactives show top-dose activity change, negative = inhibition, usual class: inhibitors | 6.9% of 360,000 active | AID 588342, 2011;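 further: plate controls were vehicle for no effect and reference inhibitor for full effect; nearly all actives have a fitted effect of over 55% in size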
Target sequence (P08659 whole entry, looked up): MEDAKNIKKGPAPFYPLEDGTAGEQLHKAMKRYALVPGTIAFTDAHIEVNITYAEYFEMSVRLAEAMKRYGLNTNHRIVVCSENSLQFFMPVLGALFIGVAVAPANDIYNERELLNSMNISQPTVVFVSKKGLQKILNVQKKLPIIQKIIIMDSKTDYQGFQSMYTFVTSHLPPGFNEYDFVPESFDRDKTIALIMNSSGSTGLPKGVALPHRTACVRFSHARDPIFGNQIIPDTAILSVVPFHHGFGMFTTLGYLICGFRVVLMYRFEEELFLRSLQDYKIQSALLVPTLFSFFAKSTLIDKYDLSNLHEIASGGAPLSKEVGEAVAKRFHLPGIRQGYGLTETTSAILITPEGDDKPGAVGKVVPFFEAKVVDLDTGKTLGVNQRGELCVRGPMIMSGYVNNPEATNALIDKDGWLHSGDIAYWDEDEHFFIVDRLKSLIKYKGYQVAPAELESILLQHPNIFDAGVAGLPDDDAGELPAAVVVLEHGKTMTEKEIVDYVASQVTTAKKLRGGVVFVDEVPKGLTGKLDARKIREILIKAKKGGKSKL
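Biochemical qHTS of compounds, final roughly 60 µM downward over six points, against 10 nM purified firefly luciferase using Km concentrations of substrates (10 uM D-luciferin, 10 uM ATP) in Tris acetate pH 7.5 buffer; luminescence output.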
Rab9 promoter act = qHTS Assay for Rab9 Promoter Activators. Huh7 Rab9 promoter-luciferase reporter, luminescence, 24 h. Potency, µM (doses to about 9.22 µM), without a hit: at the top dose activation, negative = inhibition, usual class: activators. 2.8% of 320,000 active. AID 485297, 2010; further: % of control where 0% means no effect; nearly all actives have a fitted effect of over 60% in size
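Luciferase signal after 10 min detection reagent at ambient indicates Rab9 promoter upregulation; stably transfected Huh7 cells were treated 24 h with compound in DMSO at 37 °C, 5% CO2.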
NPC1 promoter act = qHTS Assay for NPC1 Promoter Activators | 2.4% of 320,000 active | Potency, µM (top dose mostly 9.22 µM), for the others: top-dose activation, hits mostly activators | AID 485313, 2010 | Huh7 NPC1 promoter luciferase reporter, 24 h; further: % of control where 0% means no effect; nearly all actives have a fitted effect of over 60% in size
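Cells: Huh7 expressing luciferase under the NPC1 promoter, 1500/well. Seeded 2 h, compound added, incubated 24 h at 37 °C. Luciferase reagent, 10 min ambient, then luminescence.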
KinaseGlo FLuc = Counterscreen for Luciferase (Kinase-Glo TM) Inhibition; Luciferin 4-monooxygenase (Photuris pensylvanica), Q27757; 0.28% of 200,000 active; Potency, µM (series often up to 38.3 µM), without a hit: top-dose activity change, negative = inhibition, usual class: inhibitors; Kinase-Glo luciferase, ATP luminescence, 8 min; AID 1379, 2008; further: on the % scale 0 is the no-effect control and ±100 the full control effect; nearly all actives have a fitted effect of over 60% in size
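Luminescence was the read-out, taken after 8-minute incubation at ambient temperature. Luciferase turned over luciferin with 10 uM ATP in imidazole pH 7.2 buffer containing KCl, MgCl2, Tween 20 and BSA.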
Active calls of the source: *; ? = inconclusive; . = no result shown; [ ] = remark or other dose. Sampled rows, rich in hits. Any-hit rate of the full collection: about 7.3%. The call rests on the fitted dose curve; in most records, active means well fitted curve in the direction sought with a large enough effect; inconclusive means small, poorly fitted or top-dose-only effect, or another doubt; inactive means no such curve, though single readings can be large; an effect the other way counts as inactive or inconclusive. Potency means the concentration at half of the fitted maximal effect.

SMILES	SMN2 splice enh	ELG1 genotoxic	FLuc modulator	Rab9 promoter act	NPC1 promoter act	KinaseGlo FLuc
O=C(Nc1ccccn1)c1ccc(S(=O)(=O)N2CCCCCC2)cc1	.	9.2µM*	16.9µM*	?	?	.
Cc1ccc(-c2onc3ccc(Br)cc23)cc1	.	-0.6%	?	2.5%	4.1%	.
Cc1ccc2cc(CN(C(=O)c3cccc(Cl)c3)c3ccccc3)c(=O)[nH]c2c1	3.8%	.	-1.6%	.	.	.
O=C(c1ccc2c(c1)N(Cc1ccc(F)cc1)CCS2)N1CCN(c2ccccc2)CC1	-17.7%	.	-9.3%	.	.	.
CCOc1ccc(NC(=O)N2CCN(C(=O)c3nsc4ccccc34)CC2)cc1	.	.	2.0%	.	.	.
O=C(Nc1cccc(Cl)c1)c1ccc2nc(Cc3ccccc3)oc2c1	.	.	-11.7%	.	.	.
Cc1ccc(C(=O)COC(=O)c2ccc(O)cc2)cc1	.	?	10.7µM*	3.16µM*	?	-4.5%
Cc1nnc(SC(C)C(=O)Nc2ncc(Cl)cc2Cl)n1Cc1ccccc1 (stereo not drawn)	-5.9%	-1.4%	-1.2%	-0.1%	2.6%	0.2%
Cc1ccc(C(=O)COC(=O)c2cnccn2)cc1	4.4%	0.7%	6.75µM*	1.9%	6.2%	-4.7%
O=C(Nc1ccc(F)cc1F)c1noc2c1CCC2	?	13.2%	15.1µM*	?	?	-10.0%
COc1ccc2c(c1)C(=O)[C@@H](OC(=O)NC1CCCC1)[C@H](c1ccc(OC)c(Br)c1)O2	1.6%	.	.	.	.	1.4%
CCc1nn(CC(=O)NCCc2ccc(Cl)cc2)c(=O)c2cc3c(OC)cccc3n12	-2.4%	.	-5.2%	.	.	.
Cc1ccc2oc(C(=O)Nc3cc(C)on3)c(C)c2c1	.	?	0.757µM*	2.51µM*	3.16µM*	.
Cc1ccccc1C(=O)NC(CC(C)C)C(=O)OCc1cc(=O)n2cc(Br)ccc2n1 (stereo not drawn)	11.2µM*	?	13.5µM*	?	3.98µM*	-3.3%
NCCOc1ccccc1-c1ccccc1	25.0%	0.2%	5.9%	4.47µM*	-2.3%	-2.7%
CCOC(=O)c1c(O)[nH]c(=O)c(CC)c1C	-10.2%[9.22 µM]	.	.	.	.	-1.7%[7.66 µM]
COc1ccc(C2(CNC(=O)C(=O)Nc3ccccc3C)CCCC2)cc1OC	-2.0%	.	4.5%	.	.	.
COc1ccc(NC(=O)c2ccc3c(c2)OCO3)cc1[N+](=O)[O-]	?	?	?	3.16µM*	2.82µM*	1.7%
CC(=O)c1ccc(NC(=O)c2cc3c(=O)oc4ccc(C)cc4c3s2)cc1	-8.3%	.	-5.3%	.	.	.
N[C@@H](C(=O)O)[C@@H](CC(=O)O)c1ccc(Cl)cc1	-3.6%	.	.	.	.	.
Cc1cc(NC(=O)CN(C)S(=O)(=O)c2ccc3c(c2)CCC(=O)N3)ccc1Br	-43.1%	.	?	.	.	.
COc1ccc(-n2c(C)cc(C(=O)NC3CCCCC3)c2C)cc1	?	26.0%	13.5µM*	3.55µM*	?	-5.4%
CCOC(=O)c1c(C)[nH]c(C(=O)COC(=O)C2(C)CC2(Cl)Cl)c1C (stereo not drawn)	-7.8%	?	13.5µM*	3.16µM*	?	0.7%
CCCc1cc(C(=O)Nc2ccc(OC)cc2[N+](=O)[O-])cs1	.	12.0%	12µM*	22.8%	21.6%	.
COc1cccc(-n2c(N)c(-c3nc4ccccc4[nH]3)sc2=S)c1	-16.6%	-10.8%	?	0.2%	9.9%	9.3%
SMILES	SMN2 splice enh	ELG1 genotoxic	FLuc modulator	Rab9 promoter act	NPC1 promoter act	KinaseGlo FLuc
c1ccc(-n2ncc3c(NCc4ccco4)ncnc32)cc1	.	10.3µM*	23.9µM*	?	?	0.6%
O=C(Nc1cccc2cccnc12)c1ccc(Cl)cc1	.	12.5%	30.1µM*	9.5%	6.8%	.
Cc1ccccc1NC(=O)c1cccc(NC(=O)c2ccco2)c1	.	-1.3%	?	-0.3%	-2.7%	.
Cc1ccccc1-n1c(C)cc(/C=C(\C#N)C(=O)NCC2CCCO2)c1C (stereo not drawn)	-6.5%	10.3µM*	0.953µM*	?	-0.2%	-1.9%
O=C(N=Nc1c(O)[nH]c2ccccc12)c1cccs1	11.2µM*	12.0%	2.13µM*	2.51µM*	?	?
CCOc1ccc2nc(N3CCCC(C(=O)NCc4ccc(C)cc4)C3)sc2c1 (stereo not drawn)	16.1%	.	-18.9%	.	.	.
NCCOc1ccccc1OCCN	-10.7%	9.4%	0.1%	-7.7%	1.3%	6.9%
COc1ccccc1NC(=O)Cn1cc(C(=O)c2ccncc2)c(=O)c2cc(C)ccc21	.	.	-5.5%	.	.	.
O=C(NCc1cccnc1)c1cc(-c2cccs2)on1	-0.3%	9.9%	?	?	?	-1.8%
O=C(CSc1ncc(S(=O)(=O)c2ccc(Br)cc2)c(=O)[nH]1)NCc1ccccc1Cl	-2.9%	.	9.53µM*	.	.	.
Nc1nc2ccccc2n1C(=O)CCc1ccccc1	10µM*	2.31µM*	?	?	?	-1.9%
CCc1ccc(-n2c(=O)c3c4c(sc3n(CC(=O)c3ccc(F)cc3)c2=O)CCC4)cc1	-2.1%	.	-6.2%	.	.	.
O=C(N/N=C/c1ccc[nH]1)c1ccccc1O	.	?	9.53µM*	?	22.7%	-9.9%
Cc1ccc2nc(-c3ccc(NS(=O)(=O)c4c(C)n(C)c(=O)n(C)c4=O)cc3)sc2c1	.	14.9%	1.9µM*	2.82µM*	3.16µM*	.
CC(C)c1cnc2c(c1SCC(=O)NCc1ccccc1)c(=O)n(C)c(=O)n2C	.	.	-7.0%	.	.	.
CCn1c(SCC(=O)Nc2ccc(C(C)=O)cc2)nc2ccccc21	?	16.4µM*	?	?	?	1.9%
CCC(=O)NCCc1nc2cc(NC(=O)c3ccccc3OC)ccc2n1C	.	?	21.3µM*	28.8%	23.3%	-8.3%
O=[N+]([O-])c1cc(Br)c(O)c(C=Nc2ccc(N3CCOCC3)cc2)c1	20.1%	-8.6%	?	-0.3%	10.1%	-9.5%
CCN(CC)c1ccc(/C=N/NC(=O)c2cccc(N3CCCC3=O)c2)cc1	-4.9%	8.3%	15.1µM*	-2.7%	6.8%	-1.7%
O=c1oc2cc(O)ccc2cc1-c1ccccc1	.	?	23.9µM*	4.5%	?	.
